ADAM17 inh – inhibits human ADAM17 | P78536 | inhibition, % at 6.95 µM | recombinant ADAM17, EDANS/DABCYL FRET peptide cleavage | 370,000 tested, 0.83% active;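 active = inhibition above the mean of compounds lying between control limits plus 3 SD, set per campaign, cut at about 8.5% in these data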;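 note: 0% = DMSO-only wells as the low control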
KLK7 zymogen act – proKLK7 (human) activation, primary screen. 370,000 tested, 0.9% active. activation, % at 7 µM. AID 652039. P49862. purified proKLK7, EDANS-DABCYL substrate fluorescence; 100% is mature enzyme control, 0% vehicle;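 active = activation above the mean of all tested compounds plus 3 SD, computed per campaign excluding outliers beyond control limits, cut at about 13% in these data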
ADAM10 inh – ADAM10 inhibition, QFRET primary screen; inhibition, % at 7 µM; O14672; recombinant ADAM10, EDANS/DABCYL FRET peptide cleavage, 3 h; 370,000 tested, 0.62% active;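 active = inhibition above a per-campaign cutoff equal to the mean of compounds falling between control-based bounds plus 3 SD, cut at about 20% in these data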;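 note: 0% = DMSO wells while the 100% control is not disclosed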
GRIN3A LBD mod – modulates the human NR3A ligand-binding domain. Tm shift relative to glycine control, % at 25 µM. NR3A LBD differential scanning fluorimetry, Tm shift; 0% = protein alone, 100% = glycine-bound protein. AID 1259313. 340,000 tested, 2.5% active;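 active = melting temperature shift of at least 10% of the positive control shift, at one fixed dose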
rCAG RNA binder – molecules binding r(CAG) RNA repeats | r(CAG) RNA repeat, TO-PRO-1 dye displacement fluorescence | 370,000 tested, 1.3% active | inhibition, % at 3 µM | AID 651821;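 active = inhibition above the plate cutoff, the mean of all test compounds on that plate plus 3 SD, cut at about 35% in these data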;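 note: 0% = DMSO alone and 100% = 100 µM mitoxantrone as full dye displacement; higher means more dye released from RNA so lower well fluorescence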
AHR act – human AHR activation; P35869; AHR-responsive luciferase reporter cells, luminescence; activation, % at 5 µM; 320,000 tested, 2.5% active; in the data active = activation above about 47%;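 note: 0% = vehicle wells and 100% = reference agonist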
Target sequence (P35869 whole entry, looked up): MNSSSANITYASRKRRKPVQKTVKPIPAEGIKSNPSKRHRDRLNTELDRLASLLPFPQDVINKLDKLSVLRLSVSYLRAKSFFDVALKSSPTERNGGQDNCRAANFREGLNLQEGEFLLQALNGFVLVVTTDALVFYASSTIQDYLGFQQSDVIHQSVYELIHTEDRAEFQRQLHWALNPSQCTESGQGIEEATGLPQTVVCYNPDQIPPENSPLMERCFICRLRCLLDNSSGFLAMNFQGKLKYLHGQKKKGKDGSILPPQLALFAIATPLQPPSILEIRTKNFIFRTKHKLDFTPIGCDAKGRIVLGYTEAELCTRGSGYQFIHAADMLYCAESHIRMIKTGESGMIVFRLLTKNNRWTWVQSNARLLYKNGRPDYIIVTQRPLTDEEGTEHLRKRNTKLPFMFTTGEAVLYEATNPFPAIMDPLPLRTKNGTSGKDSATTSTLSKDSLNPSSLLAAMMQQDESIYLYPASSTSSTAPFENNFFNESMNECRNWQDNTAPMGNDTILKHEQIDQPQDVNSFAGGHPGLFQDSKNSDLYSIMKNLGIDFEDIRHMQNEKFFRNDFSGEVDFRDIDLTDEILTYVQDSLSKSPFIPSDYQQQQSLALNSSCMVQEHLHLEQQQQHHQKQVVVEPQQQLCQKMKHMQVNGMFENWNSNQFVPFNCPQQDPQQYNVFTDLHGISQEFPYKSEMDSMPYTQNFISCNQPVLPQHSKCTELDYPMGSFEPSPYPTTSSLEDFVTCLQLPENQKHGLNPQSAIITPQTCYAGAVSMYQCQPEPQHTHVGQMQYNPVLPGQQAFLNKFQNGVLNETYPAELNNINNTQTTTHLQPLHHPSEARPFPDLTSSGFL
ADAM10 confirm – confirmation of inhibitors of human ADAM10 | shares compounds with ADAM10 inh | ADAM10 QFRET peptide cleavage, EDANS fluorescence | inhibition, % at 6.95 µM | 2,100 tested, 1% active | AID 743208;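 active = inhibition above about 20% chosen separately for each screening run, limit read from the data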;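 note: 0% = DMSO wells and 100% = marimastat wells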
ADAM17 ctr – inhibits human ADAM17 in ADAM10 exosite counter-screen; shares compounds with ADAM10 inh; ADAM17 QFRET peptide cleavage, EDANS fluorescence; inhibition, % at 6.95 µM; 2,100 tested, 0.5% active;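 active = mean triplicate inhibition above the solvent-only control wells' mean plus 3 SD, cut at about 12% in these data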;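 note: 0% = DMSO wells and 100% = marimastat wells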
* marks the source's active call; other numbers are inactive results. Shown are actives, neighbours in structure and some others; about 7% of the full set was active somewhere.

Screening COC(=O)c1cc(CSc2nc3ccccc3c(=O)n2C)oc1C returned ADAM17 inh -4.6, KLK7 zymogen act 0.2, ADAM10 inh 0.5, GRIN3A LBD mod -2.0, rCAG RNA binder 3.6 and AHR act 3.4.
C=C(C)COc1ccc(-c2[nH]ncc2Oc2cccc(OC)c2)c(O)c1 was read as ADAM17 inh 8.4, KLK7 zymogen act 0.2, ADAM10 inh 26.8*, GRIN3A LBD mod 0.4, rCAG RNA binder 13.5, AHR act 12.8, ADAM10 confirm 14.6 and ADAM17 ctr 4.8.
CC[C@]12c3[nH]c4ccc(Cl)cc4c3CCN1C(=O)[C@@H](CC(=O)NCc1cccc(C(F)(F)F)c1)C[C@@H]2C(=O)N1CCN(C(=O)c2ccco2)CC1 was read as ADAM17 inh 3.2, KLK7 zymogen act 0.7, ADAM10 inh 23.3*, GRIN3A LBD mod -6.8, rCAG RNA binder 9.3, ADAM10 confirm 0.4 and ADAM17 ctr 1.9.
O=C(N/N=C/c1c(Nc2cccc(C(F)(F)F)c2)nc2ccccn2c1=O)c1ccccc1[N+](=O)[O-] was read as ADAM17 inh 1.0, KLK7 zymogen act 0.7, ADAM10 inh 31.6*, GRIN3A LBD mod 10.3*, rCAG RNA binder 0.2, AHR act 11.7, ADAM10 confirm -0.2 and ADAM17 ctr -0.1.
`COC(=O)c1cc(-c2cc(Cl)cc(Cl)c2)c(=O)n2c1CCC2` gave ADAM17 inh -4.7, KLK7 zymogen act -0.6, ADAM10 inh -5.4 and rCAG RNA binder 0.5.
Screening C=C1[C@@H](OC(C)=O)CC[C@]2(C)[C@@H]1C[C@@H]1C[C@H](OC(C)=O)C(C)=C([C@@H](OC(C)=O)[C@@H]2OC(C)=O)C1(C)C returned ADAM17 inh -3.0, KLK7 zymogen act 0.8, ADAM10 inh -0.6, GRIN3A LBD mod 2.9, rCAG RNA binder -3.3 and AHR act 0.3.
CCOC(=O)[C@@]12CCCC=C1N(CCc1ccc(Cl)cc1)C(=O)[C@H]2CC(=O)NCc1cccs1 was read as ADAM17 inh 4.7, KLK7 zymogen act -0.1, ADAM10 inh 12.0 and rCAG RNA binder 3.4.
Screening Nc1nonc1-n1nnc(C(=O)N/N=C/c2ccc(OCc3cccc(Cl)c3)cc2)c1CN1CCCCC1 returned ADAM17 inh -3.5, KLK7 zymogen act -0.3, ADAM10 inh -3.2, GRIN3A LBD mod -3.8, rCAG RNA binder 2.3 and AHR act 1.4.
Screening CCn1c(O)c(N=NC(=O)CNC(=O)/C=C/c2ccccc2)c2ccccc21 returned ADAM17 inh -0.3, KLK7 zymogen act 0.2, ADAM10 inh 3.6, GRIN3A LBD mod 0.4, rCAG RNA binder 0.9 and AHR act 8.1.
Screening COc1ccccc1Nc1ccc(NC(=O)c2cccc([N+](=O)[O-])c2C)cc1 returned ADAM17 inh 8.1, KLK7 zymogen act -0.1, ADAM10 inh 34.8*, GRIN3A LBD mod 19.1*, rCAG RNA binder 15.0, AHR act 11.2, ADAM10 confirm 12.6 and ADAM17 ctr 3.5.
`Oc1ccccc1/C=N/Nc1nccnc1Cl` gave ADAM17 inh 1.5, KLK7 zymogen act 0.0, ADAM10 inh 4.0, GRIN3A LBD mod -15.3, rCAG RNA binder 7.8 and AHR act 12.1.
For NS(=O)(=O)c1cccc(NC(=O)CSc2nnc3n2CCCCC3)c1 the results were ADAM17 inh 0.7, KLK7 zymogen act -0.2, ADAM10 inh -3.6, GRIN3A LBD mod 2.4, rCAG RNA binder 0.5 and AHR act 1.8.
For COc1ccc(COn2c(=O)c(C)[n+]([O-])c3ccccc32)cc1OC the results were ADAM17 inh -3.9, KLK7 zymogen act -0.4, ADAM10 inh -15.4, GRIN3A LBD mod 0.0, rCAG RNA binder 4.9 and AHR act 1.3.
Screening COc1ccc(-c2nnc(SC(C(=O)c3c[nH]c4ccccc34)c3ccccc3)n2N)cc1OC (centres undefined) returned ADAM17 inh 7.8, KLK7 zymogen act -0.6, ADAM10 inh 22.2*, GRIN3A LBD mod -8.1, rCAG RNA binder 13.8, AHR act 14.4, ADAM10 confirm 4.6 and ADAM17 ctr 1.4.
CC(C)c1[nH]nc2c1C(c1cccc(C(F)(F)F)c1)N(c1ccccc1)C2=O (centres undefined) was read as ADAM17 inh 0.6, KLK7 zymogen act -0.5, ADAM10 inh -4.9 and rCAG RNA binder 0.1.
For CN1CC=C2C(C#N)=C(N)C(C#N)(C#N)[C@H](c3cccs3)[C@H]2C1 the results were GRIN3A LBD mod -1.4 and AHR act 11.2.
Screening O=C(NC1CCCc2ccccc21)c1cccc(S(=O)(=O)N2CCN(c3ccccc3)CC2)c1 (centres undefined) returned ADAM17 inh 9.5*, KLK7 zymogen act -0.2, ADAM10 inh 20.1*, GRIN3A LBD mod -1.4, rCAG RNA binder 10.9, AHR act 10.9, ADAM10 confirm 8.8 and ADAM17 ctr 2.4.
For CCN(CC)C(=O)CSc1nnc(-c2ccccn2)n1C the results were ADAM17 inh -3.8, KLK7 zymogen act 0.6, ADAM10 inh -10.3 and rCAG RNA binder 0.0.
`Cc1ccc(/C=C/C(=O)c2ccccc2O)cc1` gave ADAM17 inh -6.5, KLK7 zymogen act 0.6, ADAM10 inh -8.5, GRIN3A LBD mod -11.9, rCAG RNA binder 0.7 and AHR act 1.4.
CCOc1ccc(C=Nn2c(-c3ccc(F)cc3)n[nH]c2=S)cc1 was read as ADAM17 inh 2.2, KLK7 zymogen act 0.6, ADAM10 inh 1.6 and rCAG RNA binder 25.3.
For Cc1ccc(C(c2cc(Br)ccc2O)N2CCSCC2)cc1 (centres undefined) the results were ADAM17 inh 6.4, KLK7 zymogen act 0.7, ADAM10 inh 24.9*, GRIN3A LBD mod -8.8, rCAG RNA binder -2.4, AHR act 1.9, ADAM10 confirm 1.4 and ADAM17 ctr 0.2.
Cc1cccc(-c2noc(CNC(=O)c3ccc4c(c3)OCO4)n2)c1 was read as ADAM17 inh 1.6, KLK7 zymogen act 0.4, ADAM10 inh 22.7*, GRIN3A LBD mod 2.7, rCAG RNA binder 4.6, AHR act 28.5, ADAM10 confirm 0.0 and ADAM17 ctr 0.5.
`CCOc1cc(/C=N/Nc2ccccc2Cl)ccc1OCC(=O)O` gave ADAM17 inh -1.4, KLK7 zymogen act -0.5, ADAM10 inh -1.5, GRIN3A LBD mod -2.1, rCAG RNA binder 16.1 and AHR act 7.6.

Source: PubChem BioAssay
